This passage reports growth results from PubChem BioAssay (NCI).

This is part of a sample that, as a whole, favours compounds with a hit. Of some 83,000 tested, about 20% had one in any assay.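 Percent growth is the endpoint: 0 to 100 indicates growth inhibition (40 means 60% inhibition), 0 means no net growth, and negative values indicate cell death.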 Active and inactive are the calls of the source. The calls were made as follows: active = growth percent below 10; inactive = the rest.

The assay concerns HL-60(TB) leukemia. Description: NCI-60 one-dose screen, 48 h (100 = growth as untreated, 0 = no growth, -100 = all killed). As to conditions: 10 µM unless noted.
Turning to `NS(=O)(=O)c1ccc(N=Nc2c(O)n(CC(=O)Nc3ccccc3)c3ccccc23)cc1`, the growth is 48.7% (inactive).

Take `O=C(Cc1ccc2c(c1)CN(C1CCC(=O)NC1=O)C2=O)NCc1cccc2ccccc12` (stereo not drawn): the growth was -24.9% (active).

`Oc1ccc(F)c(Nc2nc(SCCN3CCOCC3)nc3c2cnn3CC(Cl)c2ccc(Br)cc2)c1` (stereo not drawn): the growth was 2.22% (active).

Regarding `O=C1NC(=S)/C(=C/c2cn(-c3ccccc3)nc2-c2ccccc2)S1`, the growth is 21% (inactive).

On to `CC(=O)OCC1OC(OC2C(COC(C)=O)OC(n3cc(COc4ccc5ccc(=O)oc5c4)nn3)C(OC(C)=O)C2OC(C)=O)C(OC(C)=O)C(OC(C)=O)C1OC(C)=O` (stereo not drawn), for which the growth was 103% (inactive).

For `COc1cc(/C=N/NC(=O)c2ccc3nc(-c4ccc(Cl)cc4)[nH]c3c2)cc(OC)c1OC`, the growth is 32.1% (inactive).

With `O=c1[nH]c2ccccc2cc1COc1ccc(Nc2nccc(-c3ccc(Cl)cc3)n2)cc1`, the growth is 95% (inactive).

Take `CCN1C(=O)N(CC)C2NNC(Sc3c(C(=O)O)c4ccccc4n(CC(C)C)c3=O)=NC21` (stereo not drawn): the growth was -53.3% (active).

On to `O=C1Nc2cc(Cl)ccc2/C1=C/c1cccc(OCc2ccc(Br)cc2F)c1`, for which the growth is -57.8% (active).

For `CCOC(=O)C1=C(N)N(c2ccc(C)cc2)C2=C(C(=O)CC(C)(C)C2)C1c1ccccc1Br` (stereo not drawn), the growth is -11.2% (active).

As for `C/C(=N\N=C1/C(=O)Nc2ccc(Cl)cc21)c1ccc2c(c1)Nc1ccccc1S2`, the growth was 8.43% (active).

For the compound `O=C1Nc2ccc(F)cc2/C1=C/c1cccc(OCc2ccccc2)c1`, the growth was -17.4% (active).

Consider `N#Cc1c(-c2ccc(Cl)cc2)nc2n[nH]c(-c3ccc(Cl)cc3)c2c1-c1cccs1`, for which the growth was 23.7% (inactive).
